# Bioassay records deposited in PubChem BioAssay by Broad Institute.
# T cruzi growth-1: T. cruzi proliferation inhibition. 77,000 tested, 5.9% active. inhibition, % at 8.34 µM. T. cruzi beta-gal in NIH3T3, GalScreen luminescence, 90 h;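 active means mean inhibition above about 93%, with at least 55% of replicates each passing it, limit read from the data, passing the limit was not always enough; inconclusive means only one of those two conditions holds; inactive means neither condition holds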
# Pf Dd2 growth: P. falciparum Dd2 growth inhibition; SYBR Green, 72 h; active compounds read low; activity change, % at 10 µM; 94,000 tested, 2.3% active; in the data active means activity change below about -80%; inconclusive means no clear call, values can overlap the other calls
# C diff HTS: C. difficile growth inhibition | 86,000 tested, 0.25% active | growth activity, negative = inhibition, % at 16 µg/mL (by protocol) | Clostridium difficile clinical isolate growth, OD600, 24 h; active compounds read low;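 active means mean growth activity at or below -80% and every replicate also at or below -80%; inconclusive means mean at or below -80% but some replicate above -80%; inactive means mean growth activity above -80%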
# T cruzi growth-2: blocks T. cruzi growth in NIH3T3 host cells | shares compounds with T cruzi growth-1 | T. cruzi beta-gal in NIH3T3, GalScreen luminescence, 90 h | inhibition, % at 8.35 µM | 5,600 tested, 72% active | AID 651739;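 active means mean replicate inhibition above about 95% and at least 55% of replicates individually reaching it, limit read from the data; inconclusive means only one of the two criteria is met; inactive means neither criterion is met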
# T cruzi growth-3: inhibitors of T. cruzi proliferation. shares compounds with T cruzi growth-1. T. cruzi beta-gal in NIH3T3, GalScreen luminescence, 90 h. inhibition, % at 2.09 µM. 5,600 tested, 21% active;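 active means mean inhibition above about 95%, with at least 55% of replicates also reaching it, limit read from the data; inconclusive means meets just one of the two conditions; inactive means meets neither condition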
# NIH3T3 tox: NIH/3T3 (mouse) viability loss; 5,600 tested, 14% active; shares compounds with T cruzi growth-1; cytotoxicity (signal decrease), % at 8.35 µM; NIH/3T3 viability, CellTiter-Glo ATP luminescence, 90 h; AID 651742;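 active means mean signal decrease across replicates above about 35% based on untreated-well scatter, with enough replicates individually passing, limit read from the data; inconclusive means no rule stated though some were filed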
# NIH3T3 tox 2: NIH/3T3 (mouse) viability loss; shares compounds with T cruzi growth-1; 5,600 tested, 56% active; NIH/3T3 viability, CellTiter-Glo ATP luminescence, 90 h; inhibition, % at 24.9 µM; AID 651744;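 active means mean loss of cell viability signal at or above a set limit, and enough replicates individually reaching it; inconclusive means meets only the mean limit or only the replicate share; inactive means meets neither condition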
# Numbers stand for hits; i = inactive; ? = inconclusive; nt = no result shown. Only some compounds are listed: those with a hit (about 6.7% of all), similar ones and a draw of the others.
SMILES,T cruzi growth-1,Pf Dd2 growth,C diff HTS,T cruzi growth-2,T cruzi growth-3,NIH3T3 tox,NIH3T3 tox 2
COc1ccc(S(=O)(=O)N(C)C[C@@H]2Oc3ncc(C#Cc4ccccc4)cc3C(=O)N([C@H](C)CO)C[C@@H]2C)cc1,109,i,i,101,i,i,63
CC(C)NC(=O)N1[C@H](CO)[C@@H](c2ccc(C#CC3CCCC3)cc2)[C@@H]1C#N,98.5,i,i,102.8,i,i,i
COc1ccc(NC(=O)Nc2ccc3c(c2)CC(=O)N([C@H](C)CO)C[C@H](C)[C@H](CN(C)Cc2ccccc2)O3)cc1,i,i,i,nt,nt,nt,nt
C[C@H]1CN([C@@H](C)CO)C(=O)c2cc(C#CC3CCCC3)cnc2O[C@@H]1CN(C)S(C)(=O)=O,nt,i,i,nt,nt,nt,nt
C[C@H]1CN([C@@H](C)CO)S(=O)(=O)c2ccc(C#CCC3CCCC3)cc2O[C@H]1CN(C)C(=O)CC1CC1,122.4,i,i,?,i,i,104.2
C[C@H]1CN([C@@H](C)CO)C(=O)c2cc(NC(=O)NC3CCCCC3)ccc2O[C@H]1CN(C)Cc1ccc2c(c1)OCO2,?,i,i,104,99,?,41
CCC(=O)N1CCCCN2[C@H](CO)[C@H](c3ccc(/C=C/c4ccccc4)cc3)[C@H]2C1,117,i,i,102,i,i,105
C[C@@H]1CCCCO[C@@H](CN(C)C(=O)Nc2ccc(F)cc2)[C@@H](C)CN([C@@H](C)CO)C(=O)c2cc(NC(=O)Nc3ccccc3)ccc2O1,i,i,i,nt,nt,nt,nt
CN1C[C@@H]2[C@H](c3ccccc31)[C@@H](CO)N2Cc1ccccc1,i,i,i,nt,nt,nt,nt
Cc1ccc(S(=O)(=O)NCC[C@@H]2CC[C@@H](NC(=O)NC(C)C)[C@@H](CO)O2)cc1,i,i,i,nt,nt,nt,nt
O=C1CNC[C@H]2[C@H](c3ccc(C4=CCCC4)cc3)[C@@H](CO)N12,nt,i,i,nt,nt,nt,nt
C[C@@H]1CCCCO[C@H](CN(C)CC2CCCCC2)[C@@H](C)CN([C@H](C)CO)C(=O)c2cc(NC(=O)Nc3ccccc3)ccc2O1,109,i,i,112,i,i,95
Cc1ccc(S(=O)(=O)Nc2ccc3c(c2)C(=O)N([C@H](C)CO)C[C@H](C)[C@H](CN(C)S(=O)(=O)c2ccccc2)OCCCC[C@H](C)O3)cc1,113,i,i,113,i,i,i
CCCNC(=O)[C@H]1[C@H](CO)[C@H]2Cn3c(ccc(-c4ccccc4)c3=O)[C@H]2N1CC,i,i,i,nt,nt,nt,nt
COc1ccc(C#Cc2ccc([C@@H]3[C@H]4CN(C(=O)Nc5ccc(F)cc5)CCCCN4[C@H]3CO)cc2)cc1,i,i,i,nt,nt,nt,nt
CC(C)NC(=O)N(C)C[C@@H]1Oc2ccc(NC(=O)Nc3ccccc3)cc2C(=O)N([C@H](C)CO)C[C@H]1C,i,i,i,nt,nt,nt,nt
Cc1ccc(S(=O)(=O)Nc2ccc3c(c2)C(=O)N([C@@H](C)CO)C[C@@H](C)[C@H](CN(C)S(=O)(=O)c2ccc(Cl)cc2)OCCCC[C@@H](C)O3)cc1,120,i,i,101,100,i,i
CCC(=O)N1CC2(C1)[C@H](c1ccc(-c3ccccc3)cc1)[C@H](CO)N2C(C)=O,nt,i,i,nt,nt,nt,nt
C[C@H](CO)N1C[C@H](C)[C@@H](CN(C)Cc2ccc(C(F)(F)F)cc2)Oc2ccc(NS(=O)(=O)c3ccc(Cl)cc3)cc2C1=O,i,i,i,nt,nt,nt,nt
Cn1cnc(CCNC(=O)C[C@@H]2CC[C@H]3[C@@H](COC[C@@H](O)CN3C(=O)C3CC3)O2)c1,104,i,i,102,i,i,i
CC=Cc1ccc2n(c1=O)C[C@H]1[C@H](CO)[C@@H](C(=O)NCCC)[C@@H]2N1C(=O)c1ccncc1 (mixture of isomers),nt,i,i,nt,nt,nt,nt
C[C@H](CO)N1C[C@H](C)[C@H](CN(C)C(=O)Nc2ccc(F)cc2)OCCCC[C@H](C)Oc2ccc(NC(=O)C3CCCCC3)cc2C1=O,i,i,i,nt,nt,nt,nt
C[C@@H]1CN([C@H](C)CO)C(=O)c2cccc(NS(=O)(=O)c3ccc(F)cc3)c2O[C@@H]1CN(C)CC1CC1,i,i,i,nt,nt,nt,nt
N#C[C@H]1[C@H](c2ccc(C#Cc3ccccc3F)cc2)[C@@H](CO)N1C(=O)C1CCC1,99.2,i,i,102.7,100.9,i,i
C[C@@H]1CCCCO[C@@H](CN(C)C(=O)NC2CCCCC2)[C@H](C)CN([C@H](C)CO)C(=O)c2cc(N(C)C)ccc2O1,i,i,i,nt,nt,nt,nt
SMILES,T cruzi growth-1,Pf Dd2 growth,C diff HTS,T cruzi growth-2,T cruzi growth-3,NIH3T3 tox,NIH3T3 tox 2
CCC(=O)N[C@@H]1CC[C@@H](CCNC(=O)Nc2ccc(C(F)(F)F)cc2)O[C@@H]1CO,i,i,nt,nt,nt,nt,nt
O=C(NC[C@@H]1[C@H](c2ccccc2)[C@@H](CO)N1C(=O)Cc1cccnc1)C1CC1,i,i,i,nt,nt,nt,nt
C/C=C/c1ccc(C2[C@H]3CNC[C@@H]2N3Cc2ccc3c(c2)OCO3)cc1 (stereo not given in full),nt,i,i,nt,nt,nt,nt
C[C@@H]1CN([C@H](C)CO)S(=O)(=O)c2ccc(C#CCN(C)C)cc2O[C@H]1CN(C)Cc1cccnc1,96,i,i,101,i,i,42
N#C[C@@H]1[C@@H](c2ccc(-c3cncnc3)cc2)[C@H](CO)N1C(=O)C1CCOCC1,100,i,i,i,i,i,i
C/C=C/c1ccc([C@@H]2[C@H](CO)N3CCCCN(S(=O)(=O)c4cccc(C)c4)C[C@@H]23)cc1,i,i,i,nt,nt,nt,nt
Cc1noc(C)c1NC(=O)N(C)C[C@H]1Oc2ccc(NS(=O)(=O)c3cn(C)cn3)cc2C(=O)N([C@@H](C)CO)C[C@@H]1C,i,i,nt,nt,nt,nt,nt
CN(C)CC(=O)N[C@@H]1CC[C@@H](CC(=O)NCCN2CCCCC2)O[C@H]1CO,i,i,i,nt,nt,nt,nt
CC(C)COC(=O)N(C)C[C@H]1OCc2cnnn2CCCC(=O)N([C@@H](C)CO)C[C@H]1C,i,i,i,nt,nt,nt,nt
CCC(=O)N1CCCCN2[C@H](CO)[C@H](c3ccc(-c4ccc(F)cc4)cc3)[C@H]2C1,i,i,i,nt,nt,nt,nt
COc1ccc(CN(C)C[C@@H]2OCCCC[C@@H](C)Oc3ccc(NC(=O)Nc4ccc(C(F)(F)F)cc4)cc3C(=O)N([C@@H](C)CO)C[C@@H]2C)cc1,i,i,i,nt,nt,nt,nt
C[C@H]1CN([C@@H](C)CO)C(=O)Cc2cc(NS(=O)(=O)c3ccc(Cl)cc3)ccc2O[C@@H]1CN(C)Cc1ccccc1,102,i,i,104,i,i,83
